The results in this text go back to PubChem BioAssay (NCATS).

Inconclusive results are not listed. The source made the active and inactive calls. Unless noted, calls follow the shape of the dose curve; as a rule, active = well fitted curve in either direction with a large enough effect (not every such curve was filed as active); inconclusive = small, poorly fitted or top-dose-only effect, or another doubt; inactive = flat fitted curve, though single readings scatter.

For assay [1], the target named is Lysosomal acid glucosylceramidase (Homo sapiens) (UniProt P04062). Put plainly: Glucocerebrosidase-p2 (AID 348; in the data active = potency below about 10 µM; also: potency is read from the fitted curve at half-maximal effect). Conditions: purified GBA, blue fluorogenic substrate, 40 min. In short, it runs like this:
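Normal human glucocerebrosidase (0.2 nM) with blue fluorogenic substrate (80 uM final) in citrate/phosphate pH 5.9 with 10mM sodium taurocholate, 0.01% tween-20; 40 min RT, NaOH/glycine stop; fluorescence Ex 365/Em 440; AC50 from a titration from 0.6 nM upwards.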

Assay [2] in a line: AP1 Signaling Pathway (AID 357). Also: % is scaled to controls: 0 for no effect and ±100 for the full control effect. Conditions: ME-180 AP-1-bla reporter, EGF-induced, beta-lactamase ratio, 5 h; at 7.69 µM (top of the series) unless noted. In short, it runs like this: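 Cells are seeded overnight, exposed to compound titrations and an EC50 level of EGF for 5 hours at 37 °C, then loaded with CCF4 dye for 2.5 hours. Beta-lactamase activity under the AP-1 element is read as a blue/green ratio.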

Assay [3] can be described thus: NFAT Signaling Pathway (AID 444).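 Also: carbachol stimulus at about its EC50 of 1 µM final; % is scaled to controls: 0 for no effect and ±100 for the full control effect.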 Conditions: Jurkat NFAT-bla M1, carbachol, beta-lactamase ratio, 5 h; at 7.69 µM (top of the series) unless noted. The procedure, abridged:
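Jurkat cells carrying an NFAT-driven β-lactamase reporter and co-transfected muscarinic M1 receptor were treated with compound plus carbachol (1 uM final, an EC50 level) for 5 h at 37 °C. CCF4 loading followed for 1 h at RT; 460/530 nm ratio gave %activity.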

A short description of assay [4]: Stat Signaling Pathway (AID 446).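 Also: ME-180 cervical cancer cells given 40 pM IL-6 alongside compound; SIE-controlled beta-lactamase reporter measured as 460/530 nm FRET emission ratio; % is scaled to controls: 0 for no effect and ±100 for the full control effect.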 The following applies: ME-180 (cervical carcinoma) SIE beta-lactamase reporter, IL-6 stimulated, 5 h; at 7.69 µM (top of the series) unless noted. The procedure, abridged: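 Emission at 460 and 530 nm (excitation 405 nm) reports SIE-controlled beta-lactamase in ME-180 cells. Cells received compound with 40 pM IL-6 for 5 hrs at 37 C; data scaled between 300 pM IL-6 and 125 nM JAK-inhibitor controls.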

Assay [5] addresses Glucocorticoid receptor (Homo sapiens) (UniProt P04150). The experiment in a line: GR-GFP Redistribution (AID 450;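 active = compounds whose dose series gives a full or clear partial fitted curve of increased nuclear translocation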; also: potency is read from the fitted curve at half-maximal effect). The following applies: U2OS GR-GFP nuclear translocation, laser cytometry, 2 h.
For assay [6] the target is unchanged. The experiment in a line: GR-EFC Redistribution (AID 451; calls by dose curve; also: potency is read from the fitted curve at half-maximal effect). The following applies: CHO-K1 GR-EFC translocation, beta-gal luminescence, 2 h. In short, it runs like this: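 CHO-K1 cells stably expressing nuclear-localized β-gal enzyme acceptor and GR fused C-terminally to the enzyme donor fragment; ligand-driven nuclear translocation restores β-gal by complementation. Compounds titrated up to 46 uM final, 2 h at 37 °C; luminescence read.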

The target in assay [7] is Mitogen-activated protein kinase 10 (Mus musculus) (UniProt Q61831). The experiment in a line: JNK3 AlphaScreen Assay (AID 530).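 Also: kinase came from lysate of stimulated human HepG2 cells; % is scaled to controls: 0 for no effect and ±100 for the full control effect.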 Conditions: JNK3 lysate, c-Jun phosphorylation; series mostly up to 57.1 µM. The procedure, abridged: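 Biotinylated GST-cJun(1-79) served as substrate for JNK3 in HepG2 lysates stimulated with IL-1beta and TNF-alpha. ATP was 10 uM final, pH 7.6. Ser73 phosphorylation was quantified by AlphaScreen (680 nm excitation).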

In assay [8] the target is 3',5'-cyclic-AMP phosphodiesterase 4B (Homo sapiens) (UniProt Q07343). Put plainly: qHTS Assay for Inhibitors of PDE-IV (AID 607; active = well fitted activation curve with a large enough effect in the main read-out, with a control signal flat, not every such curve was filed as active; also: % of control where 0% means no effect). Conditions: HEK293 ACTOne CNG channel cells, membrane potential fluorescence; series mostly up to 22.9 µM. The procedure, abridged: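 The readout is membrane depolarisation from a cAMP-sensing CNG channel, detected with a potential dye at ex 535/em 590. Cells were HEK293-derived (endogenous PDE-IV) at 1000 cells/well, titrated up to 22.9 uM final.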

For assay [9], the target named is Cytochrome P450 3A4 (Homo sapiens) (UniProt P08684). Put plainly: qHTS Assay for Inhibitors and Substrates of Cytochrome P450 3A4 (AID 884; active = well fitted curve in the direction sought with a large enough effect; an effect the other way counts as inactive or inconclusive; also: potency is read from the fitted curve at half-maximal effect; nearly all actives have a fitted effect of over 50% in size). The following applies: recombinant CYP3A4, Luciferin-PPXE luminescence; series mostly up to 57.1 µM. The procedure, abridged: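 Luminescent readout of luciferin produced by CYP3A4 (20 nM) dealkylation of Luciferin-PPXE, 25 uM (its KM). NADPH-driven reaction ran 60 min at RT after 10 min compound preincubation; data scaled to 57 uM ketoconazole as 100% inhibition.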

For assay [10] the target is unchanged. The experiment in a line: qHTS Assay for Activators of Cytochrome P450 3A4 (AID 885; active = well fitted curve in the direction sought with a large enough effect; an effect the other way counts as inactive or inconclusive; also: nearly all actives have a fitted effect of over 65% in size). Conditions: recombinant CYP3A4, Luciferin-PPXE luminescence, 60 min; series mostly up to 57.1 µM. In short, it runs like this: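 Activators are scored by enhanced luminescence from CYP3A4 conversion of luciferin-PPXE (25uM, equal to KM) to luciferin, after 60 min at RT with an NADPH-regenerating system.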

Assay [11] in a line: Confirmation and Secondary Assay for Modulators of Hemoglobin Beta Chain Splicing at IVS2 705 locus (AID 930; active = well fitted curve in the direction sought with a large enough effect; an effect the other way counts as inactive or inconclusive;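 also: HeLa cells stably expressing the EGFP-705 splicing reporter; % of control where 0% means no effect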). Conditions: HeLa EGFP-705 splicing reporter, GFP fluorescence, 48 h; series mostly up to 38.3 µM. The procedure, abridged:
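HeLa cells stably carrying EGFP interrupted by mutant beta-globin IVS2-705 intron (CMV-driven) were seeded at 500 cells/well, treated next day with compound for 2 days at 37C; corrected splicing restores EGFP, read as total peak GFP intensity per well.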

Assay [12] is described as follows: qHTS Assay for Lipid Storage Modulators (AID 1519; calls by dose curve). The following applies: Drosophila S3 cells, BODIPY lipid droplet/cell ratio, laser cytometry, cells loaded with oleic acid; for activity change, negative = inhibition: at 57.5 µM (top of the series). The procedure, abridged: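 Cells seeded at 5,000 per well were treated with compounds over a concentration series and loaded with oleic acid (400 uM, as added). Lipid droplet fluorescence (488 nm excitation, 500-530 nm channel) was read by laser-scanning cytometry and normalized to 20 uM Triacsin C.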

Assay [13] in a line: Primary qHTS for small molecule stabilizers of the endoplasmic reticulum resident proteome: Secreted ER Calcium Modulated Protein (SERCaMP) assay (AID 1508630; active = well fitted curve in the direction sought with a large enough effect; an effect the other way counts as inactive or inconclusive; also: % is scaled to controls: 0 for no effect and ±100 for the full control effect). Conditions: SH-SY5Y GLuc-SERCaMP (Gaussia luciferase released on ER calcium loss) secretion, thapsigargin, luminescence; series mostly up to 38.4 µM. The procedure, abridged: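 The SH-SY5Y reporter protocol was run at 3 concentrations up to 38.3 uM (primary) or 11 concentrations (follow-up): 16 h compound, 100 nM thapsigargin for 4 h, then extracellular luciferase luminescence.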

For assay [14], the target named is Cytochrome P450 2C19 (Homo sapiens) (UniProt P33261). Put plainly: qHTS Assay for Inhibitors and Substrates of Cytochrome P450 2C19 (AID 899; active = well fitted curve in the direction sought with a large enough effect; an effect the other way counts as inactive or inconclusive; also: potency is read from the fitted curve at half-maximal effect; nearly all actives have a fitted effect of over 60% in size). Conditions: recombinant CYP2C19, luciferin-H EGE luminescence; series mostly up to 57.1 µM. In short, it runs like this:
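Human CYP2C19 (5nM) with Luciferin-H EGE at 10uM (its KM) in 50mM KPO4 was preincubated with compound for 10 min at 37C. NADPH regeneration started a 60 min 37C reaction. Luciferin was read by luminescence, normalized to 57uM ketoconazole.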

Assay [15] can be described thus: Confirmation and Secondary Assay for Modulators of Hemoglobin Beta Chain Splicing at IVS2 654 locus (AID 910; active = well fitted curve in the direction sought with a large enough effect; an effect the other way counts as inactive or inconclusive;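 also: per-well total GFP intensity by laser scanning cytometry after 2-day treatment; % of control where 0% means no effect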). Conditions: HeLa EGFP-654 splicing reporter, GFP fluorescence, 48 h; series mostly up to 38.3 µM. The procedure, abridged:
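HeLa cells stably carrying EGFP interrupted by mutant beta-globin IVS2-654 intron (CMV-driven) were treated with compound for 2 days at 37C; corrected splicing was scored as total peak GFP intensity per well (488 nm excitation, 500-520 nm emission).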

[16] abbreviates: measured here: cell count channel max response.
The mark [17] stands for this setting: measured here: lipid channel max response.

Chain of Cytochrome P450 3A4 (Homo sapiens) (P08684 whole entry, looked up): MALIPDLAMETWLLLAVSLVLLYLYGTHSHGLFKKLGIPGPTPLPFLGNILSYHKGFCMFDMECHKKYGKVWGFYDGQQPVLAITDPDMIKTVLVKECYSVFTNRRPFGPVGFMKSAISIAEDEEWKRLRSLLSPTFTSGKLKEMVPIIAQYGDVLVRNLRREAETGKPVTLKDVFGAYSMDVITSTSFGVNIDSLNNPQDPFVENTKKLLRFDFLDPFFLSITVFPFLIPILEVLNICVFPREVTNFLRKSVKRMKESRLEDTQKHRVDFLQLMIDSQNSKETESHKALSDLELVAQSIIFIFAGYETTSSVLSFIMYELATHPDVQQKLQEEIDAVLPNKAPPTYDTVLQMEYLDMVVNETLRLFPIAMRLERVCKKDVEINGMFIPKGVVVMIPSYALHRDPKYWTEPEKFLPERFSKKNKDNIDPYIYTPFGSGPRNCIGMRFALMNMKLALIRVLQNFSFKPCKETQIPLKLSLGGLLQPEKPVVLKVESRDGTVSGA
Chain of Glucocorticoid receptor (Homo sapiens) (P04150 whole entry, looked up, the tested form may be a part): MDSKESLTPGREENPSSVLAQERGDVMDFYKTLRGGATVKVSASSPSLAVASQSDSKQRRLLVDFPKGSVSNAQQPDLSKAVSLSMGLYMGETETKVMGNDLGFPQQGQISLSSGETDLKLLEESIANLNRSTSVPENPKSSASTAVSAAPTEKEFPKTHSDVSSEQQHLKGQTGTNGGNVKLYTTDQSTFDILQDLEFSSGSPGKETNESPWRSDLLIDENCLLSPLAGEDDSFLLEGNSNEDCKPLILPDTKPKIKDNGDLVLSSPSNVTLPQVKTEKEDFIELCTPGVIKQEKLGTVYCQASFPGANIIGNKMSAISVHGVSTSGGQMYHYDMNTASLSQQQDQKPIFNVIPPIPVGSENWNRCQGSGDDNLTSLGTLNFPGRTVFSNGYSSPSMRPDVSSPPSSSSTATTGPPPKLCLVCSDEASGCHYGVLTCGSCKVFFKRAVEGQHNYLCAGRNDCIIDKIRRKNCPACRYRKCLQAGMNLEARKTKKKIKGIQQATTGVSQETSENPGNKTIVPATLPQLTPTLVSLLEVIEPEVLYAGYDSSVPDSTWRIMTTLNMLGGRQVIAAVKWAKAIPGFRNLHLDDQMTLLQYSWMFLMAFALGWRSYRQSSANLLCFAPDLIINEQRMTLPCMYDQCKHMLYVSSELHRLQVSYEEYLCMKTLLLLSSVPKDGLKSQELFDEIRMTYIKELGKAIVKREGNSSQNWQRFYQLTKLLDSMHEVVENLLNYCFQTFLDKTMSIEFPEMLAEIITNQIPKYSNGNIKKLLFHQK
Chain of 3',5'-cyclic-AMP phosphodiesterase 4B (Homo sapiens) (Q07343 whole entry, looked up): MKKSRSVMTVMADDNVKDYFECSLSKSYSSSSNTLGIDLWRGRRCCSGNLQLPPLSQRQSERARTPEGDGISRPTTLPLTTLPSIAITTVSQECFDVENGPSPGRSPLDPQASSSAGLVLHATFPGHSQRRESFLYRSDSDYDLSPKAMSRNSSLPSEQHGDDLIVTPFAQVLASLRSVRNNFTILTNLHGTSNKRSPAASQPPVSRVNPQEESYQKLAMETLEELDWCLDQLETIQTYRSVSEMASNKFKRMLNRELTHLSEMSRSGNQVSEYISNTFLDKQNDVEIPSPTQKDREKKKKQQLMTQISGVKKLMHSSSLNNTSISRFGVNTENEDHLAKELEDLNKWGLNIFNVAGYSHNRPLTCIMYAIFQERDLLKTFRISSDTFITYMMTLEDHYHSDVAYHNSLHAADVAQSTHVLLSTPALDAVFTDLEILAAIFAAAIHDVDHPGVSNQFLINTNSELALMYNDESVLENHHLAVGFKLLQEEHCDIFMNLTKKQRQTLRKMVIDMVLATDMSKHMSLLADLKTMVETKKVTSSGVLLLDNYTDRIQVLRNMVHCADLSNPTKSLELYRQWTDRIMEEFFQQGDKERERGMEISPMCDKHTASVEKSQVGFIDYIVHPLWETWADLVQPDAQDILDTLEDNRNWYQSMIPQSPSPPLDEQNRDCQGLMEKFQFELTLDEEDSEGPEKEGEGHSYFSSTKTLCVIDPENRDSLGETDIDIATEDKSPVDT
Chain of Lysosomal acid glucosylceramidase (Homo sapiens) (P04062 whole entry, looked up): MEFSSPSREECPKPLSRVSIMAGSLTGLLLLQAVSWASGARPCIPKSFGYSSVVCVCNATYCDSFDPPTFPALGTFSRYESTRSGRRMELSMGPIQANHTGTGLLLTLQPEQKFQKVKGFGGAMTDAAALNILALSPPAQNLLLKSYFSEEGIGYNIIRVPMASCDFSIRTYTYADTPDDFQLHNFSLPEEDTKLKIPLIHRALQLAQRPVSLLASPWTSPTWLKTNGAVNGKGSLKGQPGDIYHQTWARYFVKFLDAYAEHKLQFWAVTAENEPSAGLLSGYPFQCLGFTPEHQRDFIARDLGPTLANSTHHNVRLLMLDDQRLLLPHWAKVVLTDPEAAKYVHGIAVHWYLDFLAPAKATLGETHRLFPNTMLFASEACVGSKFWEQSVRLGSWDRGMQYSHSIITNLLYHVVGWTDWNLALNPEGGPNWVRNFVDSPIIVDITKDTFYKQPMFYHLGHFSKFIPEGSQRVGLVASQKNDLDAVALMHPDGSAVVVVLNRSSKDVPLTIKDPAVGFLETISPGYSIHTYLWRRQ
Chain of Cytochrome P450 2C19 (Homo sapiens) (P33261 whole entry, looked up): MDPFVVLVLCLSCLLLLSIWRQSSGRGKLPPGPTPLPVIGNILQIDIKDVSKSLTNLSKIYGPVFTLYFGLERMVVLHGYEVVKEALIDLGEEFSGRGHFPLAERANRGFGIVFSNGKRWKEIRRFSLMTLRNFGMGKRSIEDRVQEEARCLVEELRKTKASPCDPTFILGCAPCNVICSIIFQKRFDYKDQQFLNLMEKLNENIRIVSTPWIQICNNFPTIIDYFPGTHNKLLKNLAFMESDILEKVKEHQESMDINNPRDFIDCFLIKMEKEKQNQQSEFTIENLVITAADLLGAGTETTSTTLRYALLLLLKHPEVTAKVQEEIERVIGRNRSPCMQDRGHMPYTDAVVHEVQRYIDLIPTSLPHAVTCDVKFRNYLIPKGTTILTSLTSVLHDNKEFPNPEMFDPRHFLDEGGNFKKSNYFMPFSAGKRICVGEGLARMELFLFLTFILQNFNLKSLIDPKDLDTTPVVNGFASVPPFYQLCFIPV

As for `Cc1cccc(CNc2cc(-c3ccoc3)ncn2)c1`, the Potency was > 11.4 µM (inactive) in assay [1], > 46 µM (inactive) in assay [5], > 46 µM (inactive) in assay [6] and 7.94 µM (active) in assay [9]. Moreover, the activity change, negative = inhibition was -15.6% (inactive) in assay [2], 12% (inactive) in assay [3] and 5.52% (inactive) in assay [12]. The activity, negative = inhibition in assay [4] is -3.91% (inactive). Also, the Potency result in assay [7], in [8] and in [10] was “inactive” throughout. Further, the result in assay [11] and in [13] was inactive. The max response was -1.87% in assay [12] (setting [16]) and 6.63% in [12] (setting [17]).

Turning to `N#Cc1ccc(CN2CC[C@@]3(CCCN(C(=O)c4ccncc4)C3)C2)cc1`, the Potency in assay [1] was > 11.4 µM (inactive); in [6], > 46 µM (inactive). For the same compound, the results for the activity change, negative = inhibition in assay [2], in assay [3] and in [12] were -10.1% (inactive), -7.12% (inactive) and 4.36% (inactive), respectively. For the same compound, the activity, negative = inhibition in [4] was 8.24% (inactive). Moreover, in assay [7], the Potency entry is “inactive”. For the same compound, the values for the max response in assay [12] (setting [16]) and in [12] (setting [17]) were 17.6% and 26%, respectively. Also, the outcome in assay [13] was inactive.

Regarding `O=C(c1csnn1)N1CCC2(CC1)CN(c1ncccn1)C2`, the values for the Potency in assay [1] and in assay [6] were > 11.4 µM (inactive) and > 46 µM (inactive), respectively. For the same compound, the activity change, negative = inhibition is 13.2% (inactive) in [2], 16.9% (inactive) in assay [3] and 0.698% (inactive) in assay [12]. Besides, in [4], the activity, negative = inhibition was 1.44% (inactive). In addition, the Potency result in assay [7] and in [8] was “inactive” throughout. Moreover, the figures for the max response in assay [12] (setting [16]) and in [12] (setting [17]) were -0.721% and 1.07%, respectively. Further, the result in [13] was inactive.

Take `COc1ccc(-n2c(=O)cnc3cnc(Nc4ccccc4)nc32)cc1`: the values for the Potency in assay [1], in assay [5] and in assay [6] were > 11.4 µM (inactive), > 9.22 µM (inactive) and > 46 µM (inactive), respectively. In addition, the results for the activity change, negative = inhibition in assay [2], in assay [3] and in assay [12] were -13.4% (inactive), 5.4% (inactive) and 7.14% (inactive), respectively. Further, the activity, negative = inhibition in assay [4] was -1.48% (inactive). Moreover, the Potency result in assay [7] is “inactive”. The max response in assay [12] (setting [16]) was 8.28%; in assay [12] (setting [17]) it was 18.1%. Further, the outcome in assay [13] was inactive.

`Cc1nc2cnc(N3CCNCC3)nc2n(C2CC2)c1=O`: the Potency is > 11.4 µM (inactive) in assay [1], > 9.22 µM (inactive) in assay [5] and > 46 µM (inactive) in [6]. For the same compound, the results for the activity change, negative = inhibition in [2], in [3] and in assay [12] were 5.94% (inactive), 3.04% (inactive) and 0.607% (inactive), respectively. Also, the activity, negative = inhibition in [4] is -7.48% (inactive). Also, the Potency entry in assay [7] and in assay [8] was “inactive” each time. Moreover, the max response in assay [12] (setting [16]) was 18.2%; in [12] (setting [17]), 19.1%. Further, the outcome in [13] was inactive.

`Cc1ccccc1-c1cc(Nc2ccc(F)cc2)ncn1`: the Potency in assay [1] is > 11.4 µM (inactive); in assay [5], > 46 µM (inactive); in assay [6] it was > 46 µM (inactive); in assay [14] it was 0.631 µM (active). In addition, the activity change, negative = inhibition in [2] is -11.7% (inactive); in assay [3] it was 6.17% (inactive); in assay [12], 9.27% (inactive). Further, the activity, negative = inhibition in [4] is -0.99% (inactive). The Potency result in assay [7], in assay [10] and in [15] was “inactive” throughout. The outcome in [11] and in [13] was inactive. Besides, the max response in assay [12] (setting [16]) was -1.72%; in [12] (setting [17]), 7.96%.

As for `Cc1noc(C)c1-c1nc(NCc2cccnc2)c2ccccc2n1`, the results for the Potency in assay [1], in assay [5] and in assay [6] were > 11.4 µM (inactive), > 46 µM (inactive) and > 46 µM (inactive), respectively. For the same compound, the activity change, negative = inhibition in assay [2] is 2.83% (inactive); in assay [3], -10.7% (inactive); in [12] it was 11.8% (inactive). Further, the activity, negative = inhibition in assay [4] was -14.2% (inactive). Also, the Potency entry in assay [7] and in assay [15] was “inactive” throughout. The compound was classed as inactive in assay [11] and in assay [13]. For the same compound, the results for the max response in assay [12] (setting [16]) and in assay [12] (setting [17]) were 12.2% and 21%, respectively.
